# Screening results as filed in PubChem BioAssay.
# Compounds with a hit are over-represented: about 7.5% of the library has one in this group of screens.
# FMDV inh: High Throughput Screening for Foot and Mouth Disease Virus Antivirals; FMDV antiviral cell-based qHTS; 410,000 compounds, 1.2% hits; Potency, µM (top dose mostly 57.9 µM), inactives show top-dose activity change, negative = inhibition, actives largely listed as inhibitors; calls by dose curve; tested in HEK293T cells; further: read-out not given here; potency means the concentration at half of the fitted maximal effect; nearly all actives have a fitted effect of over 45% in size
# HCV inhibitor: qHTS Assay for Inhibitors of Hepatitis C Virus (HCV); 340,000 compounds, 3.4% hits; AID 651820, 2012; Huh7.5.1 HCVcc-Cre infection, luciferase reporter, 44 h; Potency, µM (highest dose often 41.8 µM), for inactives: at the top dose activity change, negative = inhibition, most hits filed as inhibitors; further: potency means the concentration at half of the fitted maximal effect
#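 Infectious HCV cell culture screen: compound-treated cells (1,000/well, pre-plated 4 h) are infected with HCVcc-Cre at roughly 0.5 moi and grown 44 h. Infection is quantified by luciferase signal after 15 min substrate incubation at room temperature.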
# VACV mCherry inh: qHTS for Stage-Specific Inhibitors of Vaccinia Orthopoxvirus: mCherry Reporter Primary qHTS; Potency, µM (series often up to 36.5 µM), inactives show at the highest dose activity change, negative = inhibition, most hits filed as inhibitors; 310,000 compounds, 0.63% hits; Vaccinia virus mCherry reporter infection, fluorescence; AID 720579, 2013; calls by dose curve; tested in A549 cells; further: potency means the concentration at half of the fitted maximal effect; nearly all actives have a fitted effect of over 35% in size
# HCMV inh: qHTS Assay for inhibitors of the human cytomegalovirus (HCMV). activity change, negative = inhibition, % at 57.5 µM. 410,000 compounds, 4.5% hits. AID 1259415, 2018. HFF cells, HCMV-luciferase reporter, 72 h; stronger effect = lower value; in the data active means activity change below about -60%; inconclusive means no clear call, values can overlap the other calls; inactive means above about -39%
#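 After 16 h attachment at 37C, HFF cells received test compound and HCMV-luciferase (1 PFU/cell); reporter luminescence read 72 h later, data normalized against buffer-only and known inhibitor Salinomycin.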
# Vaccinia Venus: qHTS for Stage-Specific Inhibitors of Vaccinia Orthopoxvirus: Venus Reporter Primary qHTS. Vaccinia virus Venus reporter expression, fluorescence. Potency, µM (highest dose often 36.5 µM), for inactives: top-dose activity change, negative = inhibition, most hits filed as inhibitors. 330,000 compounds, 0.46% hits. AID 720580, 2013; calls by dose curve; tested in A549 cells; further: potency means the concentration at half of the fitted maximal effect; nearly all actives have a fitted effect of over 30% in size
# FBPA Giardia inh: qHTS Assay for Inhibitors of Fructose-1,6-bisphosphate Aldolase from Giardia Lamblia. A8B2U2. purified Giardia FBPA. Potency, µM (highest dose often 59.6 µM), for inactives: top-dose activity, negative = inhibition, most hits filed as inhibitors. 290,000 compounds, 0.71% hits; further: potency means the concentration at half of the fitted maximal effect; nearly all actives have a fitted effect of over 55% in size
# Target sequence (A8B2U2 whole entry, looked up): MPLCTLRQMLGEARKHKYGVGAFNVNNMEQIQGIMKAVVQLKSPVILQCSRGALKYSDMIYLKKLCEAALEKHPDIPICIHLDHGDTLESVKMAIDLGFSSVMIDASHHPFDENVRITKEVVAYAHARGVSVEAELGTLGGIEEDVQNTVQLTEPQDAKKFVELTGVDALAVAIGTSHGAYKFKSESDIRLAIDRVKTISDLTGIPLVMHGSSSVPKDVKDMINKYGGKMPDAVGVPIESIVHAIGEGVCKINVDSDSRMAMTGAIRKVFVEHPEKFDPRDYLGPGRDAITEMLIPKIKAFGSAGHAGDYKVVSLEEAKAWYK
#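 Giardia FBPA (40 nM reagent) was preincubated 10 min at RT with compound (up to 57.5 uM final), then substrate plus GAPDH/TPI/NAD/arsenate coupling system with diaphorase/resazurin was added; resorufin fluorescence (525/598 nm) was read after 20 min.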
# An asterisk follows results filed as active; i = inactive; ? = inconclusive; . = no result shown; [ ] = dose if it differs, or a comment. Unless noted, the call rests on the fitted dose curve; in most records, active means well fitted curve in the direction sought with a large enough effect; inconclusive means small, poorly fitted or top-dose-only effect, or another doubt; inactive means no such curve, though single readings can be large; an effect the other way counts as inactive or inconclusive. On the % scale 0 is the no-effect control and ±100 the full control effect.
SMILES,FMDV inh,HCV inhibitor,VACV mCherry inh,HCMV inh,Vaccinia Venus,FBPA Giardia inh
CN(C)c1ccc(/C=C/c2cc3ccccc3cn2)cc1,.,.,-28.2%,.,-29.0%,.
Cc1ccc(NC(=O)CN(C)C(=O)COC(=O)CNS(=O)(=O)c2ccc(F)c(F)c2F)cc1,6.9%,34.1%,-8.9%,-7.6,5.5%,.
CCCCCCCCNc1ncnc2[nH]ncc12,-26.8%,11.2µM*,-3.1%,-75.9*,-12.5%,.
COc1ccc(NC(=O)CSc2ccc(-c3ccco3)nn2)cc1,-17.7%,-1.9%,-16.6%,-65.9*,-11.4%,.
O=C(CN1Cc2ccccc2OC(c2ccccc2F)C1)NC(c1ccccn1)C(F)(F)F (centres undefined),-18.3%,.,-11.8%,.,-2.5%,.
CCC1CCCCN1S(=O)(=O)c1ccc(N2CCCCS2(=O)=O)cc1 (centres undefined),9.6%,.,17.1%,-14.7,3.7%,.
COc1ccc(-n2c(-c3ccc(Cl)cc3)c[n+]3c2CCCCC3)cc1,0.0%,-8.2%,.,-80.0*,.,5.2%
CCC1C(=NO)C(CC)C(c2ccccc2)NC1c1ccccc1 (centres undefined),?,?,-6.2%,-100.7*,-4.2%,-1.7%
Cn1nnnc1SCSc1nnnn1C,-6.4%,14.1%,.,-7.9,-6.4%,0.4%
CCOC(=O)Cc1csc(NC(=O)Nc2cccc(Cl)c2)n1,?,?,-9.2%,-60.3*,-1.7%,4.2%
Cc1ccc([C@@H]2CC(=O)[C@@H]3CN(S(=O)(=O)c4ccc(C)cc4)[C@H](c4ccc(Cl)cc4)C[C@@H]3N2S(=O)(=O)c2ccc(Cl)cc2)cc1,-22.4%,.,i,-14.0,-10.5%,.
CCN(CC)CCNC(=O)c1ccc2c(c1NCCO)C(=O)c1ccccc1C2=O,-26.2%,0.891µM*,.,-108.9*,.,?
CC(C)NC(=O)CN1CCN(C(=O)CCl)CC1,-9.6%,19.2%,12.6µM*,-2.4,10µM*,-12.7%
CC1C(=O)N(Cc2cn(CCC3OCCCO3)nn2)CCS(=O)(=O)N1Cc1ccc(-c2ccc(Cl)cc2)cc1 (centres undefined),11.2µM*,.,-18.4%,?,?,.
Cc1cccc(NC(=O)N2CCc3c(sc4c3CCCC4)C2c2ccc(F)cc2)c1 (centres undefined),-10.6%,.,i,-7.2,0.7%,.
CCN(CC)c1nc(NNC(=O)c2ccccc2)nc(N(CC)CC)n1,3.4%,-20.4%,-2.3%,-70.3*,-7.0%,.
COc1ccc(OC)c(S(=O)(=O)NCc2ccccn2)c1,58.1%,7.9%,.,-27.1,.,4.7%
COCCOc1ccc(C(F)(F)F)cc1NC(=O)c1ccccc1,8.3%,-4.9%,-9.2%,13.1,0.7%,-0.6%
COc1ccc(N/N=C(/C(N)=O)C2=NC(C)(C)Cc3ccccc32)cc1,-19.3%,?,14.1µM*,-91.6*,?,1.8%
Cc1ccccc1CNc1ccc(C(CC(N)=O)NC(=O)c2ccccc2)cc1[N+](=O)[O-] (centres undefined),-13.1%,11.2µM*,-9.9%,?,?,-0.5%
CC1CN(c2nc3ccccc3nc2SCC(=O)Nc2cccc(C(F)(F)F)c2)CC(C)O1 (centres undefined),?,?,i,?,-13.2%,.
C=C(C)C(O)CC/C(C)=C/Cc1c(O)ccc(C(=O)/C=C/c2ccc(O)cc2)c1O (centres undefined),?,?,-15.1%,-67.5*,-0.4%,.
CC(C)C(=O)Nc1cc2c(cc1C(=O)c1ccccc1)OCCO2,-13.6%,-0.8%,.,-2.7,-1.3%,1.3%
N/C(=N\OC(=O)c1cccc(Br)c1)c1ccccn1,-51.8%,13.6%,.,19.1,.,.
Cn1nnnc1Sc1ncnc2scc(-c3ccc(F)cc3)c12,15.8µM*,?,10µM*,-76.4*,?,0.9%
CCOc1ccccc1CNS(=O)(=O)c1ccc2c(c1)CCCN2C(C)=O,14.0%,.,-11.6%,?,-10.1%,.
Cc1cc(C)c(C(=O)CSc2n[nH]c(-c3ccncc3)n2)c(C)c1,-16.8%,6.6%,-13.0%,-65.8*,-6.7%,28.1%
